# High-throughput results (PubChem)
# Shown are actives, neighbours in structure and some others; about 0.87% of the full set was active somewhere.
# RGS4 inh – blocks human RGS4-accelerated GTP hydrolysis. Potency, µM (series often up to 114 µM), inactives show at the top dose activity change, negative = inhibition, usual class: inhibitors. AID 504845. Transcreener GDP fluorescence polarization, RGS4-accelerated GTP hydrolysis. hit rate 0.039% among 390,000; also: nearly all actives have a fitted effect of over 75% in size
# Target sequence (P49798 whole entry, looked up): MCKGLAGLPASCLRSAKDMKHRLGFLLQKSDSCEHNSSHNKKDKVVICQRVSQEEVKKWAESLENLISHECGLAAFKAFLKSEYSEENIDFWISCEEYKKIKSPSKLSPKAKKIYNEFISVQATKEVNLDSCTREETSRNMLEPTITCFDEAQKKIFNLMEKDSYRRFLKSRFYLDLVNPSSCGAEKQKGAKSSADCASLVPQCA
#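 MLSMR compounds (23 nl, pin-transferred) preincubated 10 min at room temperature with a 500nM (2x) first reagent, then RGS4 at 900nM (2x) plus Transcreener GDP mix added; fluorescence polarization (620/688 nm) read before and after 90 min at 30 °C.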
# APEX1 inh – inhibitors of human APE1 endonuclease | P27695 | recombinant APE1, TAMRA/BHQ-2 abasic DNA cleavage fluorescence | Potency, µM (highest dose often 65.8 µM), inactives show at the top dose activity change, negative = inhibition, hits mostly inhibitors | hit rate 0.35% among 350,000;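 also: plate controls were vehicle for no effect and reference inhibitor for full effect; nearly all actives have a fitted effect of over 55% in size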
# Target sequence (P27695 whole entry, looked up): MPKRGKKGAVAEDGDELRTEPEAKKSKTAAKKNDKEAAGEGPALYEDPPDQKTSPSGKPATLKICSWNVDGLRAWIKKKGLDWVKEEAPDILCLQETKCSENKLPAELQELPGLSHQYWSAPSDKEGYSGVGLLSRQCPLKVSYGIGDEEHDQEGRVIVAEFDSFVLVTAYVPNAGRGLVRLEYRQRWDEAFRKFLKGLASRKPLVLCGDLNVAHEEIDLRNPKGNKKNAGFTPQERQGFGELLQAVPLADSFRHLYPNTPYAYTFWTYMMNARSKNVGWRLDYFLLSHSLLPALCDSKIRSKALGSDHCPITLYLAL
#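 0.75 nM APE1 + cpd, 15 min RT; start w/ 50 nM TAMRA/BHQ-2 THF-abasic dsDNA; kinetic fluor 525/598 nm ×3 reads @60 s; Δ(read3−read1); normalized to DMSO and NSC13755 control wells.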
# RECQ1 inh – RECQ1 (human) helicase inhibition; Potency, µM (top dose mostly 57.3 µM), for the others: at the highest dose activity, negative = inhibition, most hits filed as inhibitors; RECQ1 DNA unwinding, red fluorescence kinetic read; hit rate 0.54% among 240,000; P46063;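 also: plate controls were vehicle for no effect and no enzyme for full effect; nearly all actives have a fitted effect of over 30% in size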
#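 RECQ1T1 50 nM; forked duplex (20 bp + 30-nt ss tails) 200 nM, ATP 2 mM final; pH 8.0, 2 mM MgCl2, 2.5 ug/ml poly(dI-dC); 15 min compound preincubation; discontinuous kinetic read over 2 h at RT.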
# BLM inh – Bloom syndrome helicase (human) inhibition; Potency, µM (titrated, usually from 56.1 µM), without a hit: top-dose activity change, negative = inhibition, usual class: inhibitors; hit rate 0.2% among 350,000; P54132; AID 2528; recombinant BLM DNA unwinding, fluorescence dequenching;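 also: plate controls were vehicle for no effect and no enzyme for full effect; nearly all actives have a fitted effect of over 35% in size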
# KAT2A inh – inhibitors of human GCN5L2 histone acetyltransferase. Q92830. GCN5L2 HAT assay, ThioGlo1 CoA-SH fluorescence. Potency, µM (doses to about 58.9 µM), inactives show at the top dose activity change, negative = inhibition, most hits filed as inhibitors. hit rate 0.21% among 390,000. AID 504327
#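 Preincubate 20nM GCN5L2 with compound 15 min, RT → add 50uM ThioGlo1 + 75uM H3(1-25) + 70uM acetyl-CoA → read fluorescence 0 and 20 min. Primary qHTS; fluorescent artifacts likely.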
# TDP1 inh – inhibitors of human tyrosyl-DNA phosphodiesterase TDP1. Q9NUW8. recombinant TDP1, AlphaScreen DNA substrate cleavage. Potency, µM (series often up to 130 µM), for inactives: top-dose activity change, negative = inhibition, most hits filed as inhibitors. hit rate 0.28% among 350,000; also: nearly all actives have a fitted effect of over 40% in size
#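 Tdp1 1 nM final; 15 min RT w/ cpd; substrate 15 nM, 5 min; beads 10 ug/ml, 10 min; AlphaScreen read. Neg ctrl: no enzyme.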
# An asterisk follows results filed as active; i = inactive; ? = inconclusive; . = no result given; ! = a repeat was not active; [ ] = another dose, or the depositor's remark. Calls follow the shape of the dose curve; as a rule, active = well fitted curve in the direction sought with a large enough effect; inconclusive = small, poorly fitted or top-dose-only effect, or another doubt; inactive = no such curve, though single readings can be large; an effect the other way counts as inactive or inconclusive. Unless noted, % is scaled to controls: 0 for no effect and ±100 for the full control effect; potency is read from the fitted curve at half-maximal effect.
SMILES,RGS4 inh,APEX1 inh,RECQ1 inh,BLM inh,KAT2A inh,TDP1 inh
O=c1nc2ccccc2c(NS(=O)(=O)c2ccc(Cl)cc2)n1-c1ccccc1,-34%,-2%,-3%,-3%,3.2µM*,4%
CCOC(=O)C(=CNc1cc(Cl)c(-c2ccco2)c(Cl)c1)C(=O)OCC,4%,-2%,-13%,-12%,-15%,.
OCCN(CCO)c1nc(N2CCCCC2)c2nc(N(CCO)CCO)nc(N3CCCCC3)c2n1,?,?,-7%,-3%,25µM*,5%
N#C/C(=C\c1ccc(O)c(O)c1)C(=O)NCCCCc1ccccc1,i,?,10µM*,?,?,17%[56.1 µM]
COCCCc1cc(F)c(S(=O)(=O)N2CCN(S(=O)(=O)c3ccc4c(c3)OCCO4)CC2)cc1F,.,.,.,.,.,1%
NNC(=O)C(C(=O)OCc1ccccc1)c1ccccc1 (stereo not drawn),.,.,.,.,.,1%
COc1ccc(-c2[nH]n(-c3ccc([N+](=O)[O-])cc3)c(=O)c2C=NCc2ccc(F)cc2)cc1,18%,30%,-10%,1%,-9%,8%
COC(=O)c1c(-c2cccs2)csc1NC(=O)c1cc(OC)c(OC)c(OC)c1,-53%,.,.,-1%,25µM*,-5%
CCC(c1nnnn1Cc1ccco1)N(Cc1ccccc1OC)Cc1cc2cc(C)ccc2[nH]c1=O (stereo not drawn),?,-1%,i,-2%,-6%,2%
Cc1ccc(CNC(=O)[C@]2(C(F)(F)F)C[C@H](CCc3ccccc3)CCCO2)o1,-39%,?,i,3%,.,9%
CCCCCCCCCCCCCCCC(=O)O,.,.,.,-12%,-30%,2%
Fc1ccc(-c2cc(C(F)(F)F)nc(NCc3ccccc3)n2)cc1,-2%,.,.,-4%,-10%,6%
Cc1ccc(NC(=O)COc2ccc(/C=N/NC(=O)CSCc3ccccc3)cc2)cc1,-7%,?,3%,-7%,-5%,56µM*
CCc1nn2c(=O)cc(COc3cccc(NC(=O)c4ccco4)c3)nc2s1,-49%[56.9 µM],-4%,.,-20%,-9%,50µM*
COc1cccc(-c2nccc(NC3CCNCC3)n2)c1,.,1%,-2%,7%,0%,20µM*
O=c1c2ccccc2nc2sc(Nc3ccc(F)cc3)nn12,-10%,?,.,.,-2%,56µM*
O=C(/C=C/c1ccccc1)/C=C/c1ccccc1,-41%,10%,14µM*,-13%,-11%,.
CSc1cc2c(s1)c1cnn(Cc3ccccc3F)c(=O)c1n2C,.,.,.,.,.,1%
CSc1ncc(CN2CCN(C3CCCCC3)C(CCO)C2)cn1 (stereo not drawn),-21%,2%,-12%,-3%,14µM*,3%
Cc1ccc(S(=O)(=O)Nc2ccc(NC(=O)c3cccs3)cc2)cc1,-8%,-4%,-12%,-14%,-3%,0%
CC(=O)NC1C(OC2OC(CC(O)C3OC([N+]4=CCC(=O)NC4=O)C(O)C3O)C(O)C(O)C2NC(=O)/C=C/CCCCCCCCC(C)C)OC(CO)C(O)C1O (stereo not drawn),?,-3%,25%,.,-8%,13%
Nc1ccc(N=Nc2ccccc2)c(N)c1,.,5%,-15%,.,.,26%
O=c1nc2c(O)cccn2c2c1c(=O)[nH]c1ccccc12,-24%,4%,-8%,7.9µM*,?,-6%
Cc1ccc(NS(=O)(=O)c2cc3c(cc2N2CCCCC2)NC(=O)CC3)cc1C,.,.,.,.,.,0%
COc1ccc(CN(Cc2ccccc2)C(=O)c2ccccc2)cc1COc1ccc(NC(C)=O)cc1,.,.,.,.,.,3%
CC1CCN(c2c([N+](=O)[O-])c(=O)n(-c3ccccc3)c3ccccc23)CC1,-6%,4%,i,-1%,1.4µM*,8%
Cc1cc(N2C(=O)C3C4C=CC(C4)C3C2=O)ccc1NC(=O)c1cccs1 (stereo not drawn),3%,?,-23%,-11%,-12%,13µM*
CC(C)(C)c1ccc(-c2nc(SCC(=O)Nc3ccc(Cl)cc3)[nH]c(=O)c2C#N)cc1,?,.,.,?,35µM*,.
